Results taken from PubChem BioAssay (NCI).
This is part of a sample that, as a whole, favours compounds with a hit. Of some 83,000 tested, about 20% had one in any assay.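 Step 1: grow cells in 96-well plates. Step 2: add test compound at a single concentration. Step 3: incubate 48 h. Step 4: record percent growth.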 Values without a mark were called inactive. Active and inactive are the calls of the source. How the source made its calls: active means growth percent below 10; inactive means the rest.

Each compound was assayed on SNB-19 CNS (assay: NCI-60 one-dose screen, 48 h (100 = growth as untreated, 0 = no growth, -100 = all killed)). Details: 10 µM unless noted.

Structure (SMILES)	growth
CN(C)c1nc(NCCNS(=O)(=O)c2ccc(C3=Nc4c(N)nc(N)nc4NC(c4ccccc4)C3)cc2)nc(Nc2ccc(F)cc2)n1 (stereo unspecified)	56.6%
N/C(=N\c1nc2ccccc2s1)NC(=O)Nc1ccc(Cl)cc1Cl	-23.5% (active)
CCCCn1c(O)c(N=Nc2nc(-c3cc4ccccc4oc3=O)cs2)c2cc(Br)ccc21	95.3%
Cc1cccc(-c2nc(Nc3cccc(S(N)(=O)=O)c3)c3ccccc3n2)c1	51.4%
Cn1cc(-c2cc(N)n3nc(-c4cn(C)c5ccccc45)cc3n2)c2cc(Br)ccc21	7.16% (active)
COc1cc2c(c(OC)c1OC)C(=O)CC(c1cccc(NC(=O)c3cc(NC(=O)[C@H](C)N)ccc3Cl)c1)O2 (stereo partly specified)	67.1%
C#CCOc1cc(N(CC)CC)ccc1C(C(=O)NC(C)(C)C)N(C(=O)C1CCc2cc(F)ccc2O1)c1cc(C)cc(C)c1 (stereo unspecified)	38.3%
Cc1ccc(C2=NN(c3nc(-c4cc5ccccc5oc4=O)cs3)C(c3ccc(C)cc3)C2)cc1 (stereo unspecified)	94.7%
Cn1cc(-c2nc(N)nnc2-c2c[nH]c3ccc(F)cc23)c2cc(Br)cnc21	22.9%

Each compound was assayed on U251 CNS in the same assay as above. Details: 10 µM unless noted.

Structure (SMILES)	growth
Brc1ccc(-c2n(Cc3ccc4ccccc4c3)c(-c3ccccc3)c(-c3ccccc3)[n+]2Cc2ccc3ccccc3c2)cc1	-97.8% (active)
O=C1CCCc2cc(OCC(=O)N3CCCCC3)ccc2N1	107%
COc1cc2c3c(n(CCCN4CCC[C@@H]4CO)c(=O)c2cc1OC)-c1cc2c(cc1C3=O)OCO2	-95.1% (active)
CC(=O)c1c(N)c(C#N)cn1-c1ccc(Cl)cc1Cl	98%
Cc1ccc(C2CC(c3ccc(S(=O)(=O)NCCNc4nc(Nc5ccc(F)cc5)nc(N(C)C)n4)cc3)=Nc3c(N)nc(N)nc3N2)cc1 (stereo unspecified)	47.3%
Cc1ccc(C(=O)C(c2c[nH]c3ccccc23)c2c[nH]c3ccccc23)cc1	21.6%
COc1cc(-c2nc3ccc(C)cc3[nH]2)ccc1OCc1nnc(-c2ccc(Br)cc2)o1	5.13% (active)
Nc1nnc(-c2c[nH]c3ccc(Br)cc23)c(-c2c[nH]c3ncc(Br)cc23)n1	41.8%
Cc1ccc(-c2nc(C#N)c(S(=O)(=O)N3CCN(S(=O)(=O)c4ccc(Cl)cc4)CC3)o2)cc1	62.1%
CCOC(=O)C1=C(N)N(c2ccccc2)C2=C(C(=O)CC(C)(C)C2)C1c1ccccc1Cl (stereo unspecified)	79.3%
Cc1ccc(C(=O)NN2C(=O)/C(=C/C=C/c3ccc([N+](=O)[O-])o3)SC2=S)cc1	-98.9% (active)
CCCS(=O)(=O)N1CCCC(C(=O)Nc2nc3ccc(NC(=O)c4ccc(F)c(OC)c4F)cc3s2)C1 (stereo unspecified)	51.5%
O=C1CC(Sc2n[nH]c(-c3ccncc3)n2)C(=O)N1c1ccc(Br)cc1 (stereo unspecified)	107%
COc1ccc(NC(=O)Nc2ccc(OCc3ccc(F)cc3)cc2)cc1	34.8%
COc1ccc(/C=C/c2nc3ccccc3n3c(-c4ccc(Cl)cc4)nnc23)cc1	87.5%
CC1(C)CC[C@]2(C(=O)O)CC[C@]3(C)C(=CCC4[C@@]5(C)C[C@@H](O)[C@@H]6OC(c7ccccc7Br)OC[C@@]6(C)C5CC[C@]43C)C2C1 (stereo partly specified)	13.2%
CC(=O)OCC1OC(OC2C(COC(C)=O)OC(n3cc(COc4ccc5ccc(=O)oc5c4)nn3)C(OC(C)=O)C2OC(C)=O)C(OC(C)=O)C(OC(C)=O)C1OC(C)=O (stereo unspecified)	106%
COc1ccc(Cc2nn(CC(=O)N/N=C/c3ccc(F)cc3)c(=O)c3c(C)noc23)cc1	17.8%
O=C(c1ccccc1)C(c1c[nH]c2ccccc12)c1c[nH]c2ccccc12	59.9%

Structure (SMILES)	growth
N=C1N=C(SCc2nc3ccccc3[nH]2)NC(=O)/C1=C/c1ccc(Cl)cc1	105%
Cn1cc(-c2cc3nc(-c4c[nH]c5ccc(Cl)cc45)cc(N)n3n2)c2ccccc21	-83% (active)
CC1(C)CC[C@]2(C(=O)O)CC[C@]3(C)C(=CCC4[C@@]5(C)C[C@@H](O)[C@@H]6OC(c7ccco7)OC[C@@]6(C)C5CC[C@]43C)C2C1 (stereo partly specified)	16.8%
COc1ccc(C2CC(c3ccc(S(=O)(=O)NCCNc4nc(Nc5ccc(F)cc5)nc(N(C)C)n4)cc3)=Nc3c(N)nc(N)nc3N2)cc1 (stereo unspecified)	64.5%
O=C(Nc1ccccc1)N1CCN(c2cc(-c3cn(-c4ccccc4)nc3-c3cccc(O)c3)ccn2)CC1	63%
CNS(=O)(=O)c1ccc(Nc2ccc(C(F)(F)F)cc2)c(-c2cn(C)cn2)c1	51.1%
CCS(=O)(=O)N1CCCC(C(=O)Nc2nc3ccc(NC(=O)c4ccc(F)c(OC)c4F)cc3s2)C1 (stereo unspecified)	65.9%
COc1ccc(CCC2c3c(cc4c(c3OC)OCO4)CCN2C)cc1 (stereo unspecified)	-90.4% (active)
Nc1nc(-c2ccccc2)c(N=Nc2ccc([N+](=O)[O-])cc2Cl)s1	82.5%
CN(C)c1nc(NCCNS(=O)(=O)c2ccc(C3=Nc4c(N)nc(N)nc4NC(c4ccccc4)C3)cc2)nc(Nc2ccc(F)cc2)n1 (stereo unspecified)	36.4%
N/C(=N\c1nc2ccccc2s1)NC(=O)Nc1ccc(Cl)cc1Cl	-97.9% (active)
CCCCn1c(O)c(N=Nc2nc(-c3cc4ccccc4oc3=O)cs2)c2cc(Br)ccc21	101%
Cc1cccc(-c2nc(Nc3cccc(S(N)(=O)=O)c3)c3ccccc3n2)c1	36.3%
Cn1cc(-c2cc(N)n3nc(-c4cn(C)c5ccccc45)cc3n2)c2cc(Br)ccc21	-72% (active)
COc1cc2c(c(OC)c1OC)C(=O)CC(c1cccc(NC(=O)c3cc(NC(=O)[C@H](C)N)ccc3Cl)c1)O2 (stereo partly specified)	20.9%
C#CCOc1cc(N(CC)CC)ccc1C(C(=O)NC(C)(C)C)N(C(=O)C1CCc2cc(F)ccc2O1)c1cc(C)cc(C)c1 (stereo unspecified)	19.5%
Cc1ccc(C2=NN(c3nc(-c4cc5ccccc5oc4=O)cs3)C(c3ccc(C)cc3)C2)cc1 (stereo unspecified)	99.9%
Cn1cc(-c2nc(N)nnc2-c2c[nH]c3ccc(F)cc23)c2cc(Br)cnc21	1.09% (active)
